Laboratory results from ChEMBL document CHEMBL1201862, “PubChem BioAssay data set” (2004).
Hit rate of the full screen: of about 410,000 compounds, about 7,200 (1.8%) were called active. Not shown: some 7% with an inconclusive outcome. No cut-off for these calls is given here. Shown is part of a subset that was picked to be rich in actives.

biological target: TAR DNA-binding protein 43 (Homo sapiens) (UniProt Q13148); assay: qHTS of TDP-43 Inhibitors.; type: functional
Sequence (Q13148 whole entry): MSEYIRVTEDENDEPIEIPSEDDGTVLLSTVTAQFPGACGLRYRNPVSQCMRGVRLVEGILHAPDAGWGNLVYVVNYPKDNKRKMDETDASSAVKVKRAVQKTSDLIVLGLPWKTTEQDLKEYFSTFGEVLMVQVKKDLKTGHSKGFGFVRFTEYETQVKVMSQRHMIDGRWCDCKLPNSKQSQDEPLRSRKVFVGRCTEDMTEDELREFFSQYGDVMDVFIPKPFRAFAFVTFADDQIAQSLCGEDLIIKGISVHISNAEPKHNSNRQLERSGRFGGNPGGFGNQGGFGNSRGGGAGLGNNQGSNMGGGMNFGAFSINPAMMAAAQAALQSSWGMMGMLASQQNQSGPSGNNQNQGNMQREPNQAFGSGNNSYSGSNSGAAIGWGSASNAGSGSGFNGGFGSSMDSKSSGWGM

SMILES | Potency
O=C(Nc1cccc(F)c1)c1ccc2c(c1)OCCO2 | inactive
O=C(N/N=C/c1ccc(O)c2ncccc12)c1cccc(Br)c1 | inactive
Clc1ccc(-c2nnc(COc3ncnc4ccccc34)o2)cc1 | inactive
COc1ccc(OCC(O)COc2ccc(C(=O)O)cc2)cc1 (configuration not stated) | 100 µM (active)
O=C(O)Cc1ccccc1Nc1c(Cl)cccc1Cl | 15.8 µM (active)
O=C(Nc1ccccc1)c1ccccc1NS(=O)(=O)c1ccc(Cl)s1 | inactive
COc1ccc(Cl)cc1NC(=O)C1CCCN(c2cc(C)nc3ncnn23)C1 (configuration not stated) | inactive
Cc1ccc(N(Cc2ccccc2)C(=O)c2cc(S(=O)(=O)N3CCOCC3)ccc2Cl)cc1 | inactive
COc1ccc2[nH]c3c(C)c4ccncc4c(C)c3c2c1 | inactive
Cc1ccc(-c2cc(C(=O)N3N=C(C(F)F)CC3(O)C(F)F)c3ccccc3n2)cc1C (configuration not stated) | inactive
CN(C(=O)COC(=O)c1cccnc1Nc1cccc(C(F)(F)F)c1)C1CCS(=O)(=O)C1 (configuration not stated) | inactive
CCOc1cc(N2CCOCC2)c(OCC)cc1NC(=O)Cn1[nH]c(=O)c2ccccc2c1=O | 79.4 µM (active)
